High-throughput results from PubChem.
An excerpt weighted towards active compounds, which were near 2.7% of everything screened.
LDHA block: inhibitors of human lactate dehydrogenase A; P00338; purified LDHA, NADH/diaphorase-resazurin fluorescence; stronger effect = lower value; activity change, % (values are at about 110 or 230 µM); 480,000 tested, 0.15% active; in the data active means activity change below about -30%; inconclusive means mostly about -25% to -30%;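 further: plate controls were DMSO wells for no effect and wells without enzyme for full effect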
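Human LDH5 (2 nM) was incubated with 0.06 mM NADH and 0.2 mM pyruvate for 5 min at room temperature in Tris pH 7.4. Remaining NADH was coupled through diaphorase/resazurin, and resorufin fluorescence was read at 0 and 20 min.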
Nrf2 ARE act: Nrf2 pathway activation; Potency, µM (titrated, usually from 46.1 µM), for inactives: at the highest dose activation, most hits filed as activators; AID 624171; 410,000 tested, 0.31% active; AREc32 ARE-luciferase reporter (MCF7-derived line), luminescence, 24 h; further: potency means the concentration at half of the fitted maximal effect; % of control where 0% means no effect; nearly all actives have a fitted effect of over 65% in size
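Cells of the AREc32 ARE-luciferase line are plated in OPTI-MEM containing 5% FBS and left overnight at 37 deg C. Compounds are pinned in, incubation continues 24 hr, and firefly luciferase signal is then measured.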
ALOX12 inh: ALOX12 (human) lipoxygenase inhibition; 580,000 tested, 1.1% active; P18054; Potency, µM (series often up to 108 µM), inactives show top-dose activity change, negative = inhibition, actives largely listed as inhibitors; purified 12hLO, xylenol orange hydroperoxide absorbance; AID 1671190; further: potency means the concentration at half of the fitted maximal effect; on the % scale 0 is the no-effect control and ±100 the full control effect
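Hydroperoxide product was detected by ferrous iron/xylenol orange as the 573 to 405 nm absorbance ratio. Arachidonic acid at 40 uM (final) was turned over for 30 min at room temperature by 150 nM human 12hLO, pH 7.0 Hepes buffer, after 15 min compound preincubation.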
ERG-DNA inh: inhibitors of human ERG Ets domain-DNA interaction; P11308; fluorescence polarization, His-ERG Ets domain / labelled DNA; Potency, µM (doses to about 76.9 µM), inactives show at the highest dose FP activity, negative = inhibition, most hits filed as inhibitors; 370,000 tested, 0.028% active; AID 624246; active means well fitted inhibition curve with a large enough effect in the polarisation, with a control signal flat; inconclusive means small, poorly fitted or top-dose-only effect, or effect the other way, or a change in a side signal; inactive means no such curve, though single readings can be large or run the other way; the % refers to the polarisation;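 further: polarization taken with two DNA probes labelled with fluorescein and Texas red; potency means the concentration at half of the fitted maximal effect; % of control where 0% means no effect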
Target sequence (P11308 whole entry, looked up, the tested form may be a part): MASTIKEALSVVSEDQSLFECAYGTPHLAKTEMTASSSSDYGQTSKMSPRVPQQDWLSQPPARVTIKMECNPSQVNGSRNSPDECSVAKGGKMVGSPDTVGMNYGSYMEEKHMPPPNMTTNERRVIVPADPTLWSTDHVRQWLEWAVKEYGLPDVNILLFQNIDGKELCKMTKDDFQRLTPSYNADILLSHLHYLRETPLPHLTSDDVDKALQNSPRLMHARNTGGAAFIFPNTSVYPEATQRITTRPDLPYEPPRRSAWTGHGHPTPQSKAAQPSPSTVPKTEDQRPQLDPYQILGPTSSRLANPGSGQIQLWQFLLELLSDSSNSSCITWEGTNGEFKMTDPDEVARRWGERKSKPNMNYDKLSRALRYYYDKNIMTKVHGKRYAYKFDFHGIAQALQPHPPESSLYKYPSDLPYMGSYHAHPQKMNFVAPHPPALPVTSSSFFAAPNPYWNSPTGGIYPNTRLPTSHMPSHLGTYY
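His-tagged ERG Ets domain (1 uM in the protein solution; 300mM KCl, 50mM Tris-HCl, 1mM EDTA, 1mM DTT, pH 7.5) received compound, then a probe mix of 5 nM fluorescein-DNA and 100nM Texas-615-DNA. Fluorescence polarization was read for both dyes.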
A549 viability: kills or reduces viability of A549 cells in Nrf2 counter-screen; Potency, µM (titrated, usually from 46 µM), for the others: top-dose activity change, negative = cytotoxicity, actives largely listed as inhibitors; A549 ARE-Fluc cells, CellTiter-Fluor viability, 18-24 h; AID 504648; 390,000 tested, 0.16% active; further: potency means the concentration at half of the fitted maximal effect; on the % scale 0 is the no-effect control and ±100 the full control effect
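A549 ARE-Fluc cells in 5% FBS OPTI-MEM, 5000 cells/well, rested 2 h then exposed to compounds in concentration-response for 18-24 h at 37 °C. Viability by CellTiter-Fluor fluorescence (Ex 405/Em 525) after 30 min; luciferase luminescence (BugLite, 15 min, RT) read afterwards.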
Nrf2 inh: inhibitors of Nrf2 signaling. Potency, µM (doses to about 46 µM), for inactives: at the highest dose activity change, negative = inhibition, hits mostly inhibitors. A549 ARE-Fluc reporter, luciferase luminescence, 18-24 h. 360,000 tested, 2.1% active. AID 504444; further: potency means the concentration at half of the fitted maximal effect; on the % scale 0 is the no-effect control and ±100 the full control effect; nearly all actives have a fitted effect of over 60% in size
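Concentration-response testing used A549 ARE_Fluc cells at 5000 cells/well. Following an 18-24 h compound incubation, viability was read by fluorescence (Ex 405/Em 525) and luciferase output by luminescence.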
* marks the source's active call; other numbers are inactive results; ? = inconclusive; nt = no result given; [ ] = remark or other dose. Unless noted, the call rests on the fitted dose curve; in most records, active means well fitted curve in the direction sought with a large enough effect; inconclusive means small, poorly fitted or top-dose-only effect, or another doubt; inactive means no such curve, though single readings can be large; an effect the other way counts as inactive or inconclusive.

SMILES	LDHA block	Nrf2 ARE act	ALOX12 inh	ERG-DNA inh	A549 viability	Nrf2 inh
COc1ccc(OC)c(-n2nnnc2SCC(=O)Nc2ccc(C(=O)N3CCCCC3)cc2)c1	1.5	2.3%	-10.4%	nt	-13.1%	18.4µM*
O=[N+]([O-])c1ccc(C2=Nc3cc(Cl)ccc3OC2)cc1	-0.5	12.6µM*	?	-17.8%	-5.5%	?
Cc1cccc(NCc2n[nH]c(=S)n2-c2ccccc2)c1	-9.4	0.2%	?	-5.0%	0.0%	13.9%
c1ccc(-c2cnc(-c3ccccn3)nn2)cc1	-0.4	?	-0.7%	0.0%	-2.3%	?
OC(c1ccco1)c1nc(-c2cccs2)cs1 (stereo not given)	-1.8	?	17.8µM*	nt	nt	nt
COc1ccc(Cc2nc3c4c(C)c(C)n(-c5cc(C)ccn5)c4ncn3n2)cc1OC	5.9	nt	?	nt	nt	nt
CN(CC(=O)NC1(C)CCS(=O)(=O)C1)Cc1cccc(Cl)c1Cl (stereo not given)	-8.4	nt	33.4%	nt	nt	nt
CC(C)Oc1cccc(C2CC(=O)Nc3nc(N)sc32)c1 (stereo not given)	96.5	nt	?	nt	nt	nt
CCCN1CCC(NC(=O)COc2ccc(Cl)cc2C)CC1	-4.8	nt	?	nt	nt	nt
N#C/C(=C/c1ccc(OC(F)F)cc1)c1ccccn1	8.2	nt	?	nt	nt	nt
Cc1ccc(S(=O)(=O)N/N=C/c2ccc(O)c(O)c2)cc1[N+](=O)[O-]	2.7	6.0%	50.1µM*	-1.2%	0.9%	1.4%
OCC1(Cc2ccccc2)CCN(CCCC2CCCC2)CC1	-5.5	-0.2%	?	-7.8%	-2.6%	7.2%
Oc1ccc(-c2ccc(O)cc2)cc1	-1.5	nt	?	nt	nt	nt
COc1ccc(C2C(C#N)=C(N)Oc3cc(O)ccc32)cc1Cl (stereo not given)	1.6	3.5%	31.6µM*	1.1%	-0.8%	17.0%
COc1ncccc1CNC(=O)Nc1nnc(C)s1	2.4	nt	41.6%	nt	nt	nt
COCCN(Cc1ccc(C)cc1)Cc1cc(=O)n2c3c(sc2n1)CCCC3	0.2	nt	?	nt	nt	nt
Cc1ccc(C(=O)N/N=C/c2ccc(-c3ccc(Br)cc3[N+](=O)[O-])o2)o1	13.8	7.94µM*	-18.7%	-5.3%	-11.1%	?
C=CCn1c(SCc2csc(C)n2)nc2sc3c(c2c1=O)CCCCC3	1.0	0.3%	-12.6%	-1.7%	nt	?
Cc1ccc(Nc2nc(NC3CCCC3)nc3c2cnn3-c2ccccc2)cc1	10.1	nt	13.9%	nt	nt	nt
CCc1c(C)sc(NC(=O)C(c2ccccc2)c2ccccc2)c1C#N	-0.8	nt	?	nt	nt	nt
Cc1ccccc1-c1csc(C(O)(c2ccccc2)C(F)(F)F)n1 (stereo not given)	-4.3	0.7%	44.7µM*	nt	nt	nt
CC1CCN(S(=O)(=O)c2ccc3c(c2)C(Cl)(Cl)C(=O)N3)CC1	14.7	?	39.8µM*	nt	nt	nt
COc1ccc(-n2sc3ccc(F)cc3c2=O)cc1	0.0	0.2%	1.12µM*	16.1%	12.6%	-9.2%
O=C(CSc1ncc(-c2ccc(F)cc2)o1)Nc1ccc(O)cc1	8.4	nt	-15.8%	nt	nt	nt
CCC(=O)NCc1ccc(-c2nc3ccccc3s2)cc1	-31.2*	nt	-11.5%	nt	nt	nt
SMILES	LDHA block	Nrf2 ARE act	ALOX12 inh	ERG-DNA inh	A549 viability	Nrf2 inh
O=C(NC(=S)Nn1cnnc1)c1ccccc1Br	-1.5	3.1%	-26.3%	0.5%	-4.1%	5.4%
C=CCn1c(SCC(=O)Nc2sccc2C(N)=O)nc2ccccc2c1=O	-7.7	0.8%	3.4%	9.3%	-24.7%	25.9µM*
COc1ccccc1N(C)c1cc2c(c3c1ccn3C)C1CCC2C1 (stereo not given)	5.8	-1.0%	39.8µM*	nt	nt	nt
O=C(NC[C@H]1O[C@@H](CO)[C@@H](O)[C@H]1N1CCCC1)c1ccccc1	nt	nt	11.4%[176 µM]	nt	nt	nt
COc1ccc(-c2nn(C)c(=O)c3ccccc23)cc1NC(=O)COc1cccc(C)c1	-7.6	nt	5.7%	nt	nt	nt
COCC(O)CNC(=O)c1cc(-c2ccc(OC)cc2)nc2ccccc12 (stereo not given)	2.0	nt	?	nt	nt	nt
CC(=O)NC1(C)CCN(Cc2cccc(Oc3ccccc3)c2)CC1	nt	nt	15.8µM*	nt	nt	nt
C#CCOc1ccc(C2C(C#N)=C(N)Oc3cc(O)ccc32)cc1 (stereo not given)	6.0	4.8%	28.2µM*	-4.5%	6.4%	0.9%
CN(CC(=O)Nc1ccc(Cl)c(C(F)(F)F)c1)C(=O)c1ccc2c(c1)NC(=O)CS2	-1.4	0.3%	?	-7.0%	-15.9%	20.6µM*
CC(=O)NCc1ccc(-c2csc(-c3ccccc3C)n2)o1	12.5	nt	?	nt	nt	nt
CCNC(=S)Nc1ccc(C)c(Cl)c1	-5.7	2.1%	?	-1.8%	2.4%	17.5%
COCCN1C[C@H]2CN(Cc3ccccc3)CCN2C1=O	nt	nt	20.8%[176 µM]	nt	nt	nt
CN(Cc1ccccc1)Cc1c(O)ccc2ccccc12	-0.6	5.6%	0.794µM*	-6.0%	-1.3%	-23.5%
CCc1ccccc1NC(=O)Nc1cn(C)c(=O)c2ccccc12	3.4	nt	?	nt	nt	nt
Cc1cccc(C)c1OCc1n[nH]c(=S)o1	0.2	0.6%	44.7µM*	1.0%	9.0%	-7.3%
O=C(Nc1ccc(C2=NCCN2)cc1)c1ccc(C(=O)Nc2ccc(C3=NCCN3)cc2)c([N+](=O)[O-])c1	-35.6*	-1.6%	?	29.6%	-3.3%	-8.7%
Cc1ccc(NS(=O)(=O)c2cccc(Cl)c2)cc1C	-3.0	nt	nt	nt	11.2%	-13.3%
Cc1nnc(SCC(=O)Nc2sc3c(c2C#N)CCC(C)C3)n1Cc1ccccc1 (stereo not given)	0.9	nt	20µM*	nt	nt	nt
O=C(Nc1ccc(F)c(F)c1)c1cc(-c2ccco2)nc2ccccc12	3.6	nt	?	nt	nt	nt
CC(C)Cc1ccc(C(C)C(=O)Nc2cccnc2)cc1 (stereo not given)	1.4	0.5%	-4.7%	-1.2%	-9.6%	6.51µM*
O=S(=O)(NC1CCCC1)c1ccc(S(=O)(=O)N2CCc3ccccc32)cc1	-0.5	2.7%	-15.1%	4.4%	?	14.6µM*
COC(=O)COc1ccc2c(C)c(CC(=O)OC)c(=O)oc2c1	1.4	nt	-0.7%	nt	nt	nt
CC(=O)NC1(C)CCN(Cc2ccc(-c3cccc(F)c3)cc2)C1 (stereo not given)	nt	nt	50.1µM*	nt	nt	nt
